The structures appear in SMILES notation. The whole screen tested about 65,000 compounds, of which about 2,100 (3.2%) showed an effect of 50% or more. The median lay at about -52%. What follows is part of a selection rich in strong results, with near analogues and random picks from the rest.

INHIBITION data for 53 compounds are collected here from ChEMBL document CHEMBL4513216, “Probing the Open Global Health Chemical Diversity Library for Multistage-Active Starting Points for Next-Generation Antimalarials” (ACS Infect Dis, 2020).

The assay concerns Plasmodium falciparum. The assay is described as follows: Screen against P. falciparum Asexual Blood Stage (ABS), at 5uM. The format is functional, Dd2. As to conditions: tested at 5 uM.
For `CC(c1ccccc1)N1CCC(NC(=O)CCc2ccsc2)CC1` (stereo not drawn), the INHIBITION stood at 54.8%.

In the case of `Cc1nc(C)n(CC2CCCN2CCCOc2ccc(C#N)cc2)n1` (stereo not drawn), the INHIBITION is recorded as -33.2%.

`N#CC1(C(=O)N2C[C@@H]3CC[C@H]2CN(Cc2cscn2)C3)CCOCC1`: the INHIBITION is listed as -81.2%.

`Cn1ccnc1CN1CCC(Cn2cc(-c3ccccc3)nn2)CC1`: the INHIBITION is on record as 24.5%.

In the case of `CCCNCc1cn(C)nc1-c1cccnc1`, the INHIBITION was -21.6%.

In the case of `Cc1cccc(-c2noc(Cn3nc(C(N)=O)ccc3=O)n2)c1`, the INHIBITION is -165%.

For the compound `CC(OCC1CC1)C(=O)Nc1ncccc1I` (stereo not drawn), the INHIBITION is given as -86.5%.

With `N#Cc1ccc(CNC2CCN(CCc3ccncc3)CC2)cc1`, the INHIBITION was 56.7%.

With `CCN(CC)C(CNS(=O)(=O)c1ccc(C(=O)NC)cc1)c1ccco1` (stereo not drawn), the INHIBITION came to -31.7%.

Consider `CN1CCN(CCCNS(=O)(=O)Cc2ccccc2F)CC1`, for which the INHIBITION is listed as 18.6%.

Regarding `COc1ccccc1NC(=O)CC(C)NCc1scnc1C` (stereo not drawn), the INHIBITION is -27.4%.

Regarding `COCCOc1ccc(C(=O)N[C@@H]2CNCCC[C@H]2O)cc1`, the INHIBITION is -9.34%.

`CCOCc1nc2c(c(N(C)Cc3nonc3C)n1)CCNCC2`: the INHIBITION is 47.4%.

Turning to `Fc1ccccc1CC1CCN(Cc2cscn2)CC1`, the INHIBITION is listed as 45%.

For `CN(C)C(=O)CN1CCc2ncnc(NC3CCC3)c2CC1`, the INHIBITION was -76.8%.

Take `NCC1Cc2cc(F)cc(-c3cnccn3)c2O1` (stereo not drawn): the INHIBITION is on record as 19.1%.

On to `COc1ccc(CCC2CCCCN2)cc1OC` (stereo not drawn), for which the INHIBITION is -112%.

For `O=C1CC[C@H]2[C@H](CCN2S(=O)(=O)C2CC2)N1CCN1CCCC1`, the INHIBITION is recorded as -109%.

As for `OC1(CNCc2cnc(N3CCOCC3)nc2)CCCCC1`, the INHIBITION is listed as -74.5%.

For `c1cnnc(N2CCCC2CNCc2nc3ccccc3o2)c1` (stereo not drawn), the INHIBITION came out at -31.6%.

Take `CN(C)c1cc(C(=O)N2CCCC2)ccn1`: the INHIBITION was 55.6%.

Turning to `O=c1cc(CN2CCCCC2c2cccc(F)c2)[nH]c2ncnn12` (stereo not drawn), the INHIBITION is listed as -27.8%.

As for `O=C(N1CCCCC1)N1CCN(CC(O)c2ccccc2)CC1` (stereo not drawn), the INHIBITION was -4.34%.

Regarding `CN(Cc1ccc(N(C)C)cc1)C(=O)c1cc2c([nH]c1=O)CCCC2=O`, the INHIBITION was determined as 50.8%.

With `Cn1ncc2c1CCCC2NCc1cccc2c1OCCCO2` (stereo not drawn), the INHIBITION was -48.9%.

For the compound `COC1CCN(CCNc2ncc(Br)cc2C)CC1`, the INHIBITION came to 60.6%.

As for `COc1c(F)cc(-c2cccc3c2OC(CN)C3)cc1F` (stereo not drawn), the INHIBITION is recorded as 35.4%.

Take `Cc1cc(N2CCN(C(=O)c3cc(Cl)c[nH]3)CC2)nc(C(C)C)n1`: the INHIBITION is reported as 13%.

Take `CC(C)CCc1nc(CNCC2CCCN2c2cccnn2)cs1` (stereo not drawn): the INHIBITION is given as 67.4%.

On to `COCCNC(=O)c1ccc2ccc(N(C)CC3CC3)n2c1`, for which the INHIBITION is given as 60.1%.

As to `COc1cccc(CN2CCCCCC2c2cccc(C)c2)c1O` (stereo not drawn), the INHIBITION came out at 57.5%.

As for `Cc1cccc(CN2CCC3(CCN(c4ncccn4)C3)C2=O)c1` (stereo not drawn), the INHIBITION is on record as -63.6%.

On to `COc1ccc(CN(CCC#N)CCN2CCOCC2)cc1OC`, for which the INHIBITION is recorded as -43.2%.

In the case of `CCN(CC)Cc1ccc(C(=O)NC2CCc3cc(Br)ccc32)o1` (stereo not drawn), the INHIBITION is reported as 47.7%.

`CC1(C(=O)N2CCOCC2)CN(C2CCCCC2)CCO1` (stereo not drawn): the INHIBITION is on record as -82.9%.

As to `CCn1cc(CNC(=O)CCn2ncc3c(Cl)cccc32)cn1`, the INHIBITION is -21.7%.

Regarding `O=C(CO)N1CCCC2(CCN(c3ccsc3)C2=O)C1` (stereo not drawn), the INHIBITION is -104%.

On to `Cc1ccc(CC(=O)N2CCOCC2c2c(C)n[nH]c2C)cc1` (stereo not drawn), for which the INHIBITION stood at -37.5%.

Turning to `CSc1ccc(CN(C)C(=O)c2cc3c([nH]c2=O)CCCC3=O)cc1`, the INHIBITION was -31.6%.

`COc1c(C)cnc(CN2CCC(N(C)C(=O)C(C)OC)CC2)c1C` (stereo not drawn): the INHIBITION is recorded as -7.99%.

Turning to `CCOc1ccc(NC(C)=O)cc1S(=O)(=O)Nc1cc(C)on1`, the INHIBITION was -90.8%.

On to `COCCOCC(=O)N1C[C@@H]2CC[C@H](Oc3ccccc3Cl)[C@@H]2C1`, for which the INHIBITION is reported as -103%.

As for `CC(C)(CNc1cccc(Cl)c1)NC(=O)C1CCCN(CC(N)=O)C1` (stereo not drawn), the INHIBITION is -34.6%.

On to `CC1CN(Cc2ccccc2)CCCN1CCS(C)(=O)=O` (stereo not drawn), for which the INHIBITION is listed as 39.2%.

Take `O=C(c1cc[nH]n1)N1CCc2onc(COc3cccnc3)c2C1`: the INHIBITION is given as -33.4%.

`Cn1cc(-c2cnc3n2CCC32CCN(S(=O)(=O)C3CC3)CC2)cn1`: the INHIBITION is recorded as -61.5%.

In the case of `Cc1ncc(CN(C)CC(O)c2cccc(C(F)(F)F)c2)s1` (stereo not drawn), the INHIBITION came to 54.7%.

For the compound `CCCn1ncc(CN2C[C@@H]3CCCN3C[C@@H]2Cc2ccccc2)c1C`, the INHIBITION is listed as 63.8%.

As for `CCc1ccccc1Nc1noc2c1CN(C(=O)c1ccn(C)n1)CC2`, the INHIBITION is given as -63.2%.

Turning to `O=C(NC1CC1)[C@@]12CCO[C@@H]1CCN(Cc1ccc3c(c1)OCO3)C2`, the INHIBITION is reported as -28.1%.

For `CCN(CC)C(CNS(=O)(=O)NCc1ccccc1)c1ccco1` (stereo not drawn), the INHIBITION worked out at 67%.

Turning to `CC(c1nc(C2CC2)no1)N1CCN(Cc2noc(C3CC3)n2)CC1` (stereo not drawn), the INHIBITION is -55.4%.

Take `O=C(Nc1cccc(F)c1)C1CCCN1c1nccs1` (stereo not drawn): the INHIBITION is given as -77.8%.
